TDP1 block: qHTS Assay for Inhibitors of Tyrosyl-DNA Phosphodiesterase (TDP1); hit rate 0.28% among 350,000; AID 485290, 2010; Tyrosyl-DNA phosphodiesterase 1 (Homo sapiens), Q9NUW8; recombinant TDP1, AlphaScreen DNA substrate cleavage; Potency, µM (series often up to 130 µM), for inactives: at the highest dose activity change, negative = inhibition, actives largely listed as inhibitors; note: nearly all actives have a fitted effect of over 40% in size
Target sequence (Q9NUW8 whole entry, looked up): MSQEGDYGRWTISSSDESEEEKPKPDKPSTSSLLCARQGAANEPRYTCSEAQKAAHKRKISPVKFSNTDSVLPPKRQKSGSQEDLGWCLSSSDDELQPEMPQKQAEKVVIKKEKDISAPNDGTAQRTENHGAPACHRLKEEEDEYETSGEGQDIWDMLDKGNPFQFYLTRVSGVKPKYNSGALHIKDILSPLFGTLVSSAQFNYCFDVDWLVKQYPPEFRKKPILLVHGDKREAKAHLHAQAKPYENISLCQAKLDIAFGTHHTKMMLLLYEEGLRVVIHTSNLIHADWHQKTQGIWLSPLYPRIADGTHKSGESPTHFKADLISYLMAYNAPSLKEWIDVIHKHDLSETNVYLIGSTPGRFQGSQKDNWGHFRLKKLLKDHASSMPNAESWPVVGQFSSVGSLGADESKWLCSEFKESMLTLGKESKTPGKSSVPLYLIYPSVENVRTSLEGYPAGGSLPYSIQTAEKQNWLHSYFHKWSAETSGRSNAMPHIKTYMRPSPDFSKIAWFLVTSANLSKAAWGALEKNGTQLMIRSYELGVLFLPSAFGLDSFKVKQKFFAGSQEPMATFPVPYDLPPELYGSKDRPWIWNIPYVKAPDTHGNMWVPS
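Compounds were preincubated with Tdp1 (1 nM final) for 15 min at room temperature before substrate (15 nM final) started a 5 min reaction; beads (10 ug/ml final) were then added for 10 min before AlphaScreen detection.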
GCN5L2 inh: qHTS Assay for Inhibitors of GCN5L2 | Histone acetyltransferase KAT2A (Homo sapiens), Q92830 | GCN5L2 HAT assay, ThioGlo1 CoA-SH fluorescence | Potency, µM (series often up to 58.9 µM), for the others: at the highest dose activity change, negative = inhibition, actives largely listed as inhibitors | hit rate 0.21% among 390,000
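Fluorescence readout, Ex340nm/Em540nm: ThioGlo1 (50uM final) reacts with free CoA thiol released as 20nM GCN5L2 acetylates H3(1-25) peptide (75uM) using acetyl-CoA (70uM). Compound and enzyme sat 15 min beforehand; 20 min room-temperature reaction.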
BLM inh-1: qHTS Assay for Inhibitors of Bloom's syndrome helicase (BLM) | hit rate 0.2% among 350,000 | RecQ-like DNA helicase BLM (Homo sapiens), P54132 | recombinant BLM DNA unwinding, fluorescence dequenching | Potency, µM (series often up to 56.1 µM), inactives show at the highest dose activity change, negative = inhibition, actives largely listed as inhibitors;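 note: plate controls were vehicle for no effect and no enzyme for full effect; nearly all actives have a fitted effect of over 35% in size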
APE1 inh-1: qHTS Assay for Inhibitors of the Human Apurinic/apyrimidinic Endonuclease 1 (APE1). recombinant APE1, TAMRA/BHQ-2 abasic DNA cleavage fluorescence. Potency, µM (series often up to 65.8 µM), inactives show at the top dose activity change, negative = inhibition, actives largely listed as inhibitors. DNA repair nuclease/redox regulator APEX1 (Homo sapiens), P27695. hit rate 0.35% among 350,000;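 note: plate controls were vehicle for no effect and reference inhibitor for full effect; nearly all actives have a fitted effect of over 55% in size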
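0.75 nM APE1 + cpd, 15 min RT; start w/ 50 nM TAMRA/BHQ-2 THF-abasic dsDNA; kinetic fluor 525/598 nm ×3 reads @60 s; Δ(read3−read1); normalized to DMSO and NSC13755 control wells.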
RECQ1 inh-1: qHTS Assay for Inhibitors of RecQ-Like Dna Helicase 1 (RECQ1); ATP-dependent DNA helicase Q1 (Homo sapiens), P46063; RECQ1 DNA unwinding, red fluorescence kinetic read; Potency, µM (top dose mostly 57.3 µM), for the others: at the top dose activity, negative = inhibition, most hits filed as inhibitors; hit rate 0.54% among 240,000; AID 2549, 2010;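 note: plate controls were vehicle for no effect and no enzyme for full effect; nearly all actives have a fitted effect of over 30% in size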
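50 nM RECQ1T1 preincubated 15 min with compound in Tris pH 8.0 buffer with MgCl2, DTT, Tween-20 and 2.5 ug/ml poly(dI-dC); started with 200 nM TAMRA/BHQ-2 forked duplex and 2 mM ATP. Unwinding read as fluorescence (525/598 nm), two reads 2 h apart.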
APE1 dye cs: Counterscreen for APE1 Inhibitors: Fluorescent Dye Displacement Assay | AID 2564, 2010 | shares compounds with APE1 inh-1 | hit rate 7% among 480 | DNA fluorescent dye displacement counterscreen, fluorescence | Potency, µM (highest dose often 28.5 µM), without a hit: top-dose activity change, negative = inhibition, usual class: inhibitors;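 note: loss of thiazole orange fluorescence as the dye is displaced from duplex DNA; 0% = ThO with dsDNA and no compound and -100% = ThO without dsDNA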
EndoIV counter: Counterscreen for APE1 Inhibitors: qHTS Assay for Inhibitors of Endonuclease IV. Potency, µM (highest dose often 27.1 µM), inactives show top-dose activity change, negative = inhibition, usual class: inhibitors. E. coli Endo IV, fluorogenic AP-site DNA cleavage. shares compounds with APE1 inh-1. hit rate 4% among 560;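 note: plate controls were uninhibited enzyme wells for no effect and no enzyme buffer wells for full effect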
APE1 inh-2: Confirmation qHTS Assay for Inhibitors of the Human Apurinic/apyrimidinic Endonuclease 1 (APE1) | shares compounds with APE1 inh-1 | purified APE1, fluorogenic abasic-site DNA cleavage | Potency, µM (series often up to 57.1 µM), inactives show at the top dose activity change, negative = inhibition, hits mostly inhibitors | hit rate 44% among 750; note: nearly all actives have a fitted effect of over 30% in size
APE1 FP inh: qHTS FP-Based Assay for Inhibitors of the Human Apurinic/apyrimidinic Endonuclease 1 (APE1). shares compounds with APE1 inh-1. APE1 binding to TAMRA-labelled double-stranded DNA, fluorescence polarization displacement. Potency, µM (top dose mostly 28.5 µM), for inactives: at the highest dose activity, negative = inhibition, usual class: inhibitors. hit rate 7% among 480
BLM inh-2: qHTS Confirmation Assay for Inhibitors of Bloom's syndrome helicase (BLM); shares compounds with BLM inh-1; BLM DNA unwinding, fluorescence quenching, biochemical; Potency, µM, for the others: max response, negative = inhibition, actives largely listed as inhibitors; hit rate 40% among 220;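 note: strand separation dequenches TAMRA so unwinding raises red fluorescence; series mostly up to about 69 µM; nearly all actives have a fitted effect of over 45% in size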
RECQ1 inh conf: Confirmation qHTS Assay for Inhibitors of RecQ-Like Dna Helicase 1 (RECQ1). shares compounds with RECQ1 inh-1. RECQ1 helicase DNA unwinding, fluorescence. Potency, µM (titrated, usually from 229 µM), without a hit: top-dose activity change, negative = inhibition, hits mostly inhibitors. hit rate 28% among 610; note: nearly all actives have a fitted effect of over 45% in size
RECQ1 ADP FP: Counterscreen for RECQ1 Inhibitors: ADP Fluorescence Polarization Displacement Assay. shares compounds with RECQ1 inh-1. ADP fluorescence polarization displacement counterscreen. Potency, µM (highest dose often 228 µM), inactives show at the top dose activity change, negative = inhibition, most hits filed as inhibitors. hit rate 27% among 530. AID 2711, 2010; note: nearly all actives have a fitted effect of over 45% in size
RECQ1 inh-2: Confirmation qHTS Assay for Inhibitors of RecQ-Like Dna Helicase 1 (RECQ1) - Round 2 Cherry Picks. shares compounds with RECQ1 inh-1. hit rate 15% among 1,100. Potency, µM (titrated, usually from 119 µM), for inactives: at the top dose activity, negative = inhibition, usual class: inhibitors. AID 504841, 2011. recombinant RECQ1 DNA unwinding, red fluorescence; note: nearly all actives have a fitted effect of over 50% in size
An asterisk follows results filed as active; i = inactive; ? = inconclusive; . = no result shown; ! = not confirmed by another sample; [ ] = remark or other dose. This is a sample that favours compounds with a hit; in the whole collection about 0.87% have one here. Calls come from the whole dose curve; as a rule, active = well fitted curve in the direction sought with a large enough effect; inconclusive = small, poorly fitted or top-dose-only effect, or another doubt; inactive = no such curve, though single readings can be large; an effect the other way counts as inactive or inconclusive. Unless noted, % is set by controls: 0 for no effect and ±100 for the full control effect; potency is the fitted concentration of half-maximal effect.

SMILES	TDP1 block	GCN5L2 inh	BLM inh-1	APE1 inh-1	RECQ1 inh-1	APE1 dye cs	EndoIV counter	APE1 inh-2	APE1 FP inh	RECQ1 inh conf	RECQ1 ADP FP	RECQ1 inh-2	others
O=C(COC(=O)c1cc2c(s1)CCC2)Nc1ccc(F)cc1	35µM*	?	16µM*	16µM*	22µM*	?	7%	10µM*	?	.	.	?	BLM inh-2=?
Cc1nc2ccc(N=NC3=C(O)CC(C)(C)CC3=O)cc2s1	3%	-4%	0%	1%	0%	.	.	.	.	.	.	.
O=C(NN1C(=O)/C(=C/C=C/c2ccco2)SC1=S)c1ccncc1	.	-10%	2%	4.5µM*	3.5µM*	1%	86%	4.5µM*	?	22µM*	13µM*	.
O=C1CCCC2=C1C(c1ccco1)Nc1ccc3ccccc3c12 (configuration not stated)	?	?	-28%	14µM*	10µM*	-9%	4%	4µM*	?	25µM*	50µM*	16µM*
O=C1CCc2cc(S(=O)(=O)Nc3cccc(B(O)O)c3)ccc2N1	0%	.	.	.	.	.	.	.	.	.	.	.
CC1(OC(=O)c2ccco2)C(=O)C=C2C=C(C3CC3)OC=C2C1=O (configuration not stated)	5%	.	-3%	-5%	-6%	.	.	.	.	.	.	.
Cc1ccc2c(=O)c3ccccc3n(CCCN)c2c1C	17%	?	29%	4.5µM*!	32µM*!	14µM*	-91%[57.1 µM]	8.9µM*	-80%[57.1 µM]	.	.	18µM*
Cc1c(C(=O)OCc2ccccc2)[nH]c2c1C(=O)CC(c1ccco1)C2 (configuration not stated)	?	-16%	-24%	25µM*	32µM*	6%	3%	14µM*	-40%	.	.	?
COc1ccc(N2Cc3cccc(C(=O)O)c3C2=O)cc1	8.9µM*	?	16µM*	13µM*	14µM*	4%	-1%	4µM*	?	25µM*	-32%[91.9 µM]	4.5µM*	BLM inh-2=16µM*
C=CCC1(c2ccccc2)Oc2ccc(C)cc2-c2nc3cc(Cl)c(Cl)cc3nc21 (configuration not stated)	8%[21 µM]	.	4%[12.4 µM]	?	i[11.5 µM]	.	.	.	.	.	.	.
Cc1ccc(Nc2nc(N3CCOCC3)nc(N3CCOCC3)n2)cc1	0%	0%	-5%	0%	-6%	.	.	.	.	.	.	.
CC(NC(=O)/C(=C/c1cccc([N+](=O)[O-])c1)NC(=O)c1ccco1)C(=O)O (configuration not stated)	0%	23%	2%	21%	-11%	.	.	.	.	0%	8%	.
COc1ccc(CNCCS(=O)(=O)NN2CCOCC2)cc1	.	-17%	.	-13%	.	.	.	.	.	.	.	.
O=C(NN1C(=O)C2CC=C(Cl)CC2C1=O)c1ccncc1 (configuration not stated)	35µM*	2%	-14%	?	13µM*	.	.	-18%	.	32µM*	?	13µM*
O=C(O)c1ccc(N2C(=O)c3cccc4c(C(=O)O)ccc(c34)C2=O)cc1	2.8µM*	-14%	-8%	13µM*	?	-4%	5%	?	-95%	.	.	?
Nc1ccc2c(c1Cl)C(=O)c1ccc(N)c(Cl)c1C2=O	3.5µM*	?	14µM*	8.9µM*	?	6.3µM*	?	14µM*	?	.	.	?
O=C1c2ccccc2-c2onc3ccc(NCc4ccco4)c1c23	79µM*	-4%	-22%	?	20µM*	.	.	14µM*	.	.	.	40µM*
C#CCn1c(=NC(=O)c2ccc(S(=O)(=O)N3CCCc4ccccc43)cc2)sc2cc(S(N)(=O)=O)ccc21	5%	-9%	-4%	2%	0%	.	.	.	.	-7%	20%	.
O=C1c2cccnc2C(=O)N1CO	4%	-7%	0%	2%	10%	.	.	.	.	.	.	.
Cc1ccc(NCc2nnc(SCC(=O)O)n2Cc2ccccc2)cc1Cl	0%	-3%	0%	-3%	22%	.	.	.	.	8%	3%	.
Cc1cc(=O)n2[nH]c(-c3ccsc3-n3c(C)ccc3C)cc2n1	.	-13%	7.9µM*	3.5µM*	8.9µM*	-10%	10%	?	3%	50µM*	32µM*	?

Screening results (PubChem BioAssay)
